Data as given in PubChem BioAssay (EPA / NIEHS).
Results filed as inconclusive are left out. The source made the active and inactive calls. Rule for the calls, unless noted: active = hit-call score of the fitted dose curve at least 0.9, where 1 is the maximum; inconclusive = response in the unintended direction; inactive = score below 0.9.

How the values were obtained:
PGR (gene 5241) [1] = target: PGR (gene 5241) (UniProt P06401); test: TOX21_PR_BLA_Followup_Agonist_ratio: Tox21 HEK293 Progesterone Receptor (PR) Agonism Beta-lactamase Follow-Up Assay, Ratio (AID 2283933)
Chain of PGR (gene 5241) (P06401 whole entry, looked up): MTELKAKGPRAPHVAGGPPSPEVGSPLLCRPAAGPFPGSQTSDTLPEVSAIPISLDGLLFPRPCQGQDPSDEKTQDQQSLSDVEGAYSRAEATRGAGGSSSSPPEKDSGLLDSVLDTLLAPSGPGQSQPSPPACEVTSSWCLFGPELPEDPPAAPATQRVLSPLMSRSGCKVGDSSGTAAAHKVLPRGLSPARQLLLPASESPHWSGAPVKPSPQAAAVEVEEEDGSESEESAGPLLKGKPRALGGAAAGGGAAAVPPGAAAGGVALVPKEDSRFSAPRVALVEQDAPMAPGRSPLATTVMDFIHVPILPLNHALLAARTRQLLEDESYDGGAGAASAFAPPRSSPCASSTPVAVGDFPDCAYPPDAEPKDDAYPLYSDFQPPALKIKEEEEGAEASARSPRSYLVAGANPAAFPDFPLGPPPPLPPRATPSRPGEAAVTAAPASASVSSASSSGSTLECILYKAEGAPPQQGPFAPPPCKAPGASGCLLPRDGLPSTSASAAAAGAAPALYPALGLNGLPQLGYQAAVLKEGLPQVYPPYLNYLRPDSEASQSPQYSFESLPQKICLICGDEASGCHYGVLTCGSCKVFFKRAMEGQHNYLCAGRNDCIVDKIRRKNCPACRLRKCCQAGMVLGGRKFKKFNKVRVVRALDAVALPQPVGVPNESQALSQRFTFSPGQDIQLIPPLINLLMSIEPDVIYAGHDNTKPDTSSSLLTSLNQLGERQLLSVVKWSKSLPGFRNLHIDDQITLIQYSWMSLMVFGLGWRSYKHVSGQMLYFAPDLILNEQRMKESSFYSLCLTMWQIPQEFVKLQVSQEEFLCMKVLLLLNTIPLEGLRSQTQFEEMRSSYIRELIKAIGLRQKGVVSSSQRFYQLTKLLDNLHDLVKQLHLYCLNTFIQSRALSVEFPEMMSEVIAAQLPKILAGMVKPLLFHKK
Procedure, shortened: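 Ratio-based beta-lactamase reporter signal after 16 hr compound treatment of PR-UAS-bla HEK293T cells at 37C. Substrate loading lasted 2 hr at room temperature.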

PGR (gene 5241) [2] = target: PGR (gene 5241) (UniProt P06401); test: TOX21_PR_BLA_Followup_Antagonist_ratio: Tox21 HEK293 Progesterone Receptor (PR) Antagonism Beta-lactamase Follow-Up Assay, Ratio (AID 2283934);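 note: PR-UAS-bla HEK293T cells stimulated with 1 nM R5020 agonist for 16 hr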
Procedure, shortened: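 Measured in PR-UAS-bla HEK293T cells co-treated with compound and 1 nM promegestone for 16 hr; beta-lactamase ratio read after 2 h FRET substrate loading, with parallel CellTiter-Glo cytotoxicity.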

[3] = TOX21_PR_BLA_Followup_Agonist_viability: Viability Assessment in the Tox21 HEK293 Progesterone Receptor (PR) Agonism Beta-lactamase Follow-Up Assay (AID 2283935);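 note: signal loss means lower viability so actives are cytotoxic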
Procedure, shortened: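 Viability is read as CellTiter-Glo luminescence, where loss of signal indicates cytotoxicity. The cells are PR-UAS-bla HEK293T given compounds for 16 hr at 37C and 5% CO2, in the same wells used for the bla readout.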

[4] = TOX21_PR_BLA_Followup_Antagonist_viability: Viability Assessment in the Tox21 HEK293 Progesterone Receptor (PR) Antagonism Beta-lactamase Follow-Up Assay (AID 2283936);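 note: cells exposed to compound with R5020 agonist for 16 h; hits lower the luminescence signal meaning cytotoxicity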
Procedure, shortened: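 PR-UAS-bla HEK293T cells in medium with 2% charcoal-stripped FBS were treated with compounds plus R5020 for 16 hr at 37C. After the beta-lactamase read, CellTiter-Glo was added to the same wells and luminescence read after 30 min at room temperature.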

PGR (gene 5241) [5] = target: PGR (gene 5241) (UniProt P06401); test: TOX21_PR_LUC_Followup_Agonist: Tox21 HEK293 Progesterone Receptor (PR) Agonism Luciferase Follow-Up Assay (AID 2283937; active = hit-call score of the fitted dose curve at least 0.9, where 1 is the maximum; inactive = score below 0.9)
Procedure, shortened: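 In HEK293 cells stably expressing PR-A with a luciferase reporter, compounds were incubated 16 h at 37C, and induced luminescence was quantified with ONE-Glo, multiplexed with cell viability.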

PGR (gene 5241) [6] = target: PGR (gene 5241) (UniProt P06401); test: TOX21_PR_LUC_Followup_Antagonist: Tox21 HEK293 Progesterone Receptor (PR) Antagonism Luciferase Follow-Up Assay (AID 2283938);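 note: curve fitted upward as signal gain over DMSO baseline despite antagonist label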
Procedure, shortened: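 Cells are grown 5 days in charcoal-stripped-FBS assay medium, plated, left 5 h, then dosed with compound and incubated 16 h. ONE-Glo reagent is added and luminescence read after 30 min.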

[7] = TOX21_PR_LUC_Followup_Agonist_viability: Viability Assessment in the Tox21 HEK293 Progesterone Receptor (PR) Agonism Luciferase Follow-Up Assay (AID 2283941);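 note: loss of signal means cytotoxicity so actives lower viability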
Procedure, shortened: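 Seeding: HEK293-PR-A-luc, 3,000 cells/well, 5 h at 37C. Treatment: compound in DMSO, 16 h, 37C. Read: CellTiter-Glo ATP luminescence, signal loss taken as lower viability.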

[8] = target: Thyroid hormone receptor alpha (Rattus norvegicus) + Thyroid hormone receptor beta (Rattus norvegicus) (UniProt P18113+P63059); test: TOX21_TR_LUC_GH3_Antagonist_Followup: Tox21 GH3 Thyroid Hormone Receptor Antagonism Luciferase Follow-Up Assay (AID 2283942)
Procedure, shortened: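 Luminescence read-out (ONE-Glo, 30 min at room temperature) in GH3 reporter cells challenged with 1.0 nM T3 final. Compounds ran at 92 uM to 5nM over 15 concentrations for 24 h; DMSO served as negative control and baseline.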

THRA (gene 7067) = THRA (gene 7067) (UniProt P10827); test: TOX21_TRA_COA_Antagonist_Followup_ratio: Tox21 Thyroid Hormone Receptor alpha Antagonism through Coactivator Recruitment Follow-Up Assay, Ratio (AID 2283953)
Chain of THRA (gene 7067) (P10827 whole entry, looked up, the tested form may be a part): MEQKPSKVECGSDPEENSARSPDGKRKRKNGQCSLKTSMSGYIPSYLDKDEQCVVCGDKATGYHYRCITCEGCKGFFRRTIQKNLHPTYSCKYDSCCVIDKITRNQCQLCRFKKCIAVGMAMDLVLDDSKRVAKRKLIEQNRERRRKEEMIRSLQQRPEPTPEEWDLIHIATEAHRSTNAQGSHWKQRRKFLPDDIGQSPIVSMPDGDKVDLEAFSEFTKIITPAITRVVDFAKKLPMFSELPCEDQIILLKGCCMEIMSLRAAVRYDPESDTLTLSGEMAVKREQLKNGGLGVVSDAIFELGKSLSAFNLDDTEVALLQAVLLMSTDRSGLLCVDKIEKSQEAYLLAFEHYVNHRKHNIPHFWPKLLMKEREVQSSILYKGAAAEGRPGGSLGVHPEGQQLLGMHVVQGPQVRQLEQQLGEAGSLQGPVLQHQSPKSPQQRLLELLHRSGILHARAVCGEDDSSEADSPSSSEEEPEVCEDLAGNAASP
Procedure, shortened: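 We measured antagonism of T3-type coactivator recruitment using a TR-FRET ratio (emission 520 and 495 nm) between a Tb-labelled anti-GST antibody on TRα LBD (2.5 nM) and SRC-2 peptide (200 nM). Activity was scaled between DMSO and T3 wells.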

THRB (gene 7068) [9] = target: THRB (gene 7068) (UniProt P10828); test: TOX21_TRB_BLA_Antagonist_Followup_ratio: Tox21 Thyroid Hormone Receptor beta Antagonism Beta-lactamase (BLA) Follow-Up Assay, Ratio (AID 2283958)
Chain of THRB (gene 7068) (P10828 whole entry, looked up, the tested form may be a part): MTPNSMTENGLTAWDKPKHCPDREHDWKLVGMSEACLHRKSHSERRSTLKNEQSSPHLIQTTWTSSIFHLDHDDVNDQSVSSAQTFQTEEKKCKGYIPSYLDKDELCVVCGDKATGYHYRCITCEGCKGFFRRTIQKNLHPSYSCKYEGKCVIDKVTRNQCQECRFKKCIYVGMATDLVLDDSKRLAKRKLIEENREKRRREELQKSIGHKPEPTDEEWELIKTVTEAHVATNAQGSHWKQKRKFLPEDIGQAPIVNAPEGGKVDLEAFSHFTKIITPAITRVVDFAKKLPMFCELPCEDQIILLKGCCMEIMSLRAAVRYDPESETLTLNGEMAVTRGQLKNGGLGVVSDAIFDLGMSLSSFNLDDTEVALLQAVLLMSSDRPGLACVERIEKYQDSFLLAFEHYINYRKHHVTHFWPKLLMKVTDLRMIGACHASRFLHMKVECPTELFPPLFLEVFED
Procedure, shortened: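 Using charcoal-stripped 2% FBS medium, human TRβ-LBD/GAL4 reporter HEK293T cells received test compounds for 18 h. The endpoint is the cleaved-to-uncleaved substrate ratio (460/530 nm).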

THRB (gene 7068) [10] = target: THRB (gene 7068) (UniProt P10828); test: TOX21_TRB_COA_Antagonist_Followup_ratio: Tox21 Thyroid Hormone Receptor beta Antagonism through Coactivator Recruitment Follow-Up Assay, Ratio (AID 2283967)
Procedure, shortened: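 GST-TRb LBD 5.0 nM + 0.10% BSA, compound added; fluorescein-SRC-2 peptide 200 nM, Tb-anti-GST Ab 2 nM. TR-FRET, ex 340 / em 520:495 ratio. Norm: DMSO 0%, T3 100%.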

[11] = TOX21_TR_RXR_BLA_Antagonist_Followup_viability: Viability Assessment in the Tox21 Thyroid Hormone Receptor beta Retinoid X Receptor alpha (RXRa) Antagonism Beta-lactamase (BLA) Follow-Up Assay (AID 2283979)
Procedure, shortened: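 RXRa-bla HEK293T cells (2,500/well, phenol red-free DMEM, 2% charcoal-stripped FBS) were attached 5 h, then exposed to compounds at 11 concentrations in triplicate for 16 h at 37C. Viability measured by CellTiter-Glo ATP luminescence, bidirectional fitting versus DMSO.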

[12] = TOX21_TRB_BLA_Antagonist_Followup_viability: Viability Assessment in the Tox21 Thyroid Hormone Receptor beta Antagonism Beta-lactamase (BLA) Follow-Up Assay (AID 2283961)
Procedure, shortened: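 TRβ-bla HEK293T (human TRβ LBD fused to GAL4 DBD), 3,000 cells/well, 2% charcoal-stripped FBS, phenol red-free medium; 18 h compound exposure, 37C; CellTiter-Glo 30 min RT; luminescence, loss-of-signal readout.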

Structure (SMILES)	AC50 (PGR (gene 5241) [1])	outcome (PGR (gene 5241) [2])	outcome [3]	outcome [4]	AC50 (PGR (gene 5241) [5])	outcome (PGR (gene 5241) [6])	outcome [7]	outcome [8]	outcome (THRA (gene 7067))	outcome (THRB (gene 7068) [9])	outcome (THRB (gene 7068) [10])	outcome [11]	outcome (PGR (gene 5241) [1])	outcome (PGR (gene 5241) [5])	outcome [12]
CC(=O)OCC(=O)[C@H]1CC[C@H]2[C@@H]3CCC4=CC(=O)CC[C@]4(C)[C@H]3CC[C@]12C	844 nM (active)	inactive	inactive	inactive	29.7 nM (active)	inactive	inactive	inactive	inactive	inactive	inactive	inactive	–	–	–
CC(=O)OCC(=O)[C@@]1(O)CC[C@H]2[C@@H]3CCC4=CC(=O)CC[C@]4(C)[C@H]3C(=O)C[C@@]21C	–	inactive	inactive	inactive	–	inactive	inactive	–	–	–	–	–	inactive	inactive	–
C/C=C1/C(=O)C[C@H]2[C@@H]3CCC4=CC(=O)CC[C@]4(C)[C@H]3CC[C@]12C	–	inactive	inactive	inactive	–	inactive	inactive	inactive	inactive	inactive	inactive	inactive	–	–	inactive
